Out of some 5,500 compounds screened, about 2,000 (36%) were called active. Not shown: some 18% with an inconclusive outcome. Some of the results follow. Unmarked numbers belong to inactive results. Cut-off read from the data, not from the text of the source: active = normalized growth mostly below about 0.91 (no sharp cut-off); inconclusive = no clear call, values can overlap the other calls; inactive = mostly above about 0.92.
Experiment: chemical genetic growth profiling, strain panel (AID 1159580);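 note: tested at 20 µM; growth read once vehicle control cultures reached saturation at 30 °C; 1 = growth at the plate median or of vehicle wells; lower values mean less growth of the strain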
Settings: growth OD
[1] = S. cerevisiae deletion strains, locus YAL013W, strain DEP1, active compounds read low
[2] = S. cerevisiae deletion strains, locus YBR229C, strain ROT2, active compounds read low
[3] = S. cerevisiae deletion strains, locus YCL061C, strain MRC1, active compounds read low
[4] = S. cerevisiae deletion strains, locus YDL101C, strain DUN1, active compounds read low
[5] = S. cerevisiae deletion strains, locus YDR150W, strain NUM1, active compounds read low
[6] = S. cerevisiae deletion strains, locus YEL061C, strain CIN8, active compounds read low
[7] = S. cerevisiae deletion strains, locus YGR078C, strain PAC10, active compounds read low
[8] = S. cerevisiae deletion strains, locus YHR030C, strain SLT2, active compounds read low
[9] = S. cerevisiae deletion strains, locus YHR087W, strain rtc3, active compounds read low
[10] = S. cerevisiae deletion strains, locus YJL187C, strain SWE1, active compounds read low
[11] = S. cerevisiae deletion strains, locus YJR043C, strain POL32, active compounds read low
[12] = S. cerevisiae deletion strains, locus YJR075W, strain HOC1, active compounds read low
[13] = S. cerevisiae deletion strains, locus YLR039C, strain RIC1, active compounds read low
[14] = S. cerevisiae deletion strains, locus YLR058C, strain SHM2 (second series), active compounds read low
[15] = S. cerevisiae deletion strains, locus YLR085C, strain ARP6, active compounds read low
[16] = S. cerevisiae deletion strains, locus YLR262C, strain YPT6, active compounds read low
[17] = S. cerevisiae deletion strains, locus YML094W, strain GIM5, active compounds read low
[18] = S. cerevisiae deletion strains, locus YMR219W, strain ESC1, active compounds read low
[19] = S. cerevisiae deletion strains, locus YNL128W, strain TEP1, active compounds read low
[20] = S. cerevisiae deletion strains, locus YNL153C, strain GIM3, active compounds read low
[21] = S. cerevisiae deletion strains, locus YNL298W, strain CLA4 (second series), active compounds read low
[22] = S. cerevisiae deletion strains, locus YNL322C, strain KRE1, active compounds read low
[23] = S. cerevisiae deletion strains, locus YNR030W, strain Alg12, active compounds read low
[24] = S. cerevisiae deletion strains, locus YOL006C, strain TOP1, active compounds read low
[25] = S. cerevisiae deletion strains, locus YPL055C, strain LGE1, active compounds read low
[26] = S. cerevisiae deletion strains, locus YPL241C, strain CIN2, active compounds read low
[27] = S. cerevisiae deletion strains, locus YPR135W, strain CTF4, active compounds read low
[28] = S. cerevisiae strains, strain wild type, active compounds read low
[29] = S. cerevisiae deletion strains, locus YMR263W, strain SAP30, active compounds read low

O=C(CSCc1c(F)cccc1Cl)Nc1ccc(F)c(Cl)c1
normalized growth [1]: 0.883 (active) | normalized growth [2]: 0.834 (active) | normalized growth [3]: 0.869 (active) | normalized growth [4]: 0.956 | normalized growth [5]: 0.83 | normalized growth [6]: 0.881 (active) | normalized growth [7]: 0.872 (active) | normalized growth (S. cerevisiae deletion strains, locus YGR229C, strain SMI1, active compounds read low): 0.913 (active) | normalized growth [8]: 0.194 (active) | normalized growth [9]: 0.811 (active) | normalized growth [10]: 0.875 (active) | normalized growth [11]: 0.909 (active) | normalized growth [12]: 0.794 (active) | normalized growth (S. cerevisiae deletion strains, locus YKL190W, strain CNB1, active compounds read low): 0.802 (active) | normalized growth [13]: 0.607 (active) | normalized growth [14]: 0.908 (active) | normalized growth [15]: 0.561 (active) | normalized growth [16]: 0.595 (active) | normalized growth [17]: 0.826 (active) | normalized growth [18]: 0.891 (active) | normalized growth [19]: 0.928 | normalized growth [20]: 0.935 | normalized growth [21]: 0.773 (active) | normalized growth [22]: 0.946 | normalized growth [23]: 0.752 (active) | normalized growth [24]: 0.953 | normalized growth [25]: 0.75 (active) | normalized growth [26]: 0.781 (active) | normalized growth [27]: 0.441 (active) | normalized growth [28]: 0.87 (active)

Cn1c(CSCC(=O)Nc2ccccc2)n[nH]c1=S
normalized growth [1]: 1.01 | normalized growth [2]: 1.01 | normalized growth [3]: 1.02 | normalized growth [4]: 1.02 | normalized growth [5]: 1.02 | normalized growth [6]: 1 | normalized growth [7]: 0.999 | normalized growth [8]: 1.09 | normalized growth [9]: 1.01 | normalized growth [11]: 1.02 | normalized growth [12]: 0.991 | normalized growth [13]: 1 | normalized growth [14]: 1 | normalized growth [15]: 0.966 | normalized growth [16]: 1.01 | normalized growth [17]: 0.994 | normalized growth [18]: 0.993 | normalized growth [29]: 1.02 | normalized growth [19]: 0.994 | normalized growth [20]: 1.02 | normalized growth [21]: 1.03 | normalized growth [22]: 0.99 | normalized growth [23]: 1 | normalized growth [25]: 1.03 | normalized growth [26]: 1 | normalized growth [27]: 1.07 | normalized growth [28]: 0.981

N#C/C(NCc1cccs1)=C(\C#N)NCc1c(F)cccc1Cl
normalized growth [1]: 0.958 | normalized growth [2]: 0.977 | normalized growth [3]: 0.97 | normalized growth [4]: 0.979 | normalized growth [5]: 0.899 | normalized growth [6]: 0.998 | normalized growth [7]: 0.973 | normalized growth [8]: 0.919 | normalized growth [9]: 0.991 | normalized growth [10]: 1 | normalized growth [11]: 0.988 | normalized growth [12]: 0.97 | normalized growth [13]: 0.939 | normalized growth [14]: 0.972 | normalized growth [15]: 0.957 | normalized growth [16]: 0.969 | normalized growth [17]: 0.964 | normalized growth [18]: 0.986 | normalized growth [29]: 0.947 | normalized growth (S. cerevisiae deletion strains, locus YMR307W, strain GAS1, active compounds read low): 0.919 | normalized growth [20]: 0.993 | normalized growth [21]: 0.959 | normalized growth [22]: 0.969 | normalized growth [23]: 0.964 | normalized growth [24]: 1.01 | normalized growth [26]: 0.973 | normalized growth [27]: 0.962

— PubChem BioAssay AID1159580 (chemical genetic matrix, 2015)
